Experimental data taken from the supplement of paper PMC11732987, “Enantioselective OTUD7B fragment discovery through chemoproteomics screening and high-throughput optimisation” (Communications Chemistry, 2025).
Unmarked numbers belong to inactive results.

Key:
Experiment in all cases: log2 ratio of Biotin-Ahx-Ub-VS probe labelling (fragment/DMSO); higher = less target engagement (more negative = stronger competition), active = hit call of the paper (q ≤ 0.05, log2 ratio ≤ -1)
Settings in all cases: compound concentration: 200 uM; treatment time: 3 h
[1] = biological target: T1, USP19 (UniProt O94966)
T1 sequence (whole entry): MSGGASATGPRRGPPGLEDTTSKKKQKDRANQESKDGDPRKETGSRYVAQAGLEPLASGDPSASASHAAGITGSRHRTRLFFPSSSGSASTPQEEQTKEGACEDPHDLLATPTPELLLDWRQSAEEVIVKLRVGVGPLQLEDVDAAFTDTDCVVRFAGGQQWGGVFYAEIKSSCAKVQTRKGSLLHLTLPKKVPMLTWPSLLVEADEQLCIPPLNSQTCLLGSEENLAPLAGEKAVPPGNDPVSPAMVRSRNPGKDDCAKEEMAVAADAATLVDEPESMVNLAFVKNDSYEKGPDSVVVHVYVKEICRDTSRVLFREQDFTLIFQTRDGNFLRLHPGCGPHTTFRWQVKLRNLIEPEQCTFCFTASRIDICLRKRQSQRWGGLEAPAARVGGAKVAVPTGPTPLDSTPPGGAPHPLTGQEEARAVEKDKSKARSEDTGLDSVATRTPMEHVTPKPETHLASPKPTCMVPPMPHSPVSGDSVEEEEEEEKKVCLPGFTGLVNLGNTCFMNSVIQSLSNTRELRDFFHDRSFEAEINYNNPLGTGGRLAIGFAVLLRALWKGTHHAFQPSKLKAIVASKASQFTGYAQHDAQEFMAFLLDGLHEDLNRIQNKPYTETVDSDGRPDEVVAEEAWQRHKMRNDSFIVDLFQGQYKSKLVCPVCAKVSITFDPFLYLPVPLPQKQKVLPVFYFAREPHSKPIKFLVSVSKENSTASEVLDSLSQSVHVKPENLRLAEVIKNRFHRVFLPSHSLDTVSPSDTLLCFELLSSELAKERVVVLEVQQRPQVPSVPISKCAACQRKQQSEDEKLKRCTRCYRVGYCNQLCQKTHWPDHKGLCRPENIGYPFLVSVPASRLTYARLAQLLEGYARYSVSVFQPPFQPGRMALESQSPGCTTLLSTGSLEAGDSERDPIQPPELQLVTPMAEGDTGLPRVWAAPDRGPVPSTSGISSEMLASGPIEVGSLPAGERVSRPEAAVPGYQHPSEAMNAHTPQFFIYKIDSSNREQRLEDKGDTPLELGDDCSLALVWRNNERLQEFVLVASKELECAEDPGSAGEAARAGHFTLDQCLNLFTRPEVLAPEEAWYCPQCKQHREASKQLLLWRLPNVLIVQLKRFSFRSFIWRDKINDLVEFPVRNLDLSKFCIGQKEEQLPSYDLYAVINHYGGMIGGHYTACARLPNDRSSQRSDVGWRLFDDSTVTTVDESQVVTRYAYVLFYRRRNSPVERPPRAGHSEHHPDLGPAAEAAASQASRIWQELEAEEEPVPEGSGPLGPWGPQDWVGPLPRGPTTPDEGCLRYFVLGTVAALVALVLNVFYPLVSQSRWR
In short: (§1)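 Labelling with Biotin-Ahx-Ub-VS (0.5 µM final, 1 h) followed a 3 h triplicate treatment of HEK293T lysate (495 µg per sample, Tris/CHAPS/IGEPAL buffer with protease inhibitors) with fragment at 200 µM or vehicle. Labelled DUBs were NeutrAvidin-enriched, digested with LysC and trypsin, and run by diaPASEF LC-MS/MS. The values, average log2 fragment/vehicle ratios by unpaired t-test, come from global-median-normalised Spectronaut label-free quantities. Proteins with ≥2 unique peptides were used.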

[2] = biological target: T2, USP22 (UniProt Q9UPT9)
T2 sequence (whole entry): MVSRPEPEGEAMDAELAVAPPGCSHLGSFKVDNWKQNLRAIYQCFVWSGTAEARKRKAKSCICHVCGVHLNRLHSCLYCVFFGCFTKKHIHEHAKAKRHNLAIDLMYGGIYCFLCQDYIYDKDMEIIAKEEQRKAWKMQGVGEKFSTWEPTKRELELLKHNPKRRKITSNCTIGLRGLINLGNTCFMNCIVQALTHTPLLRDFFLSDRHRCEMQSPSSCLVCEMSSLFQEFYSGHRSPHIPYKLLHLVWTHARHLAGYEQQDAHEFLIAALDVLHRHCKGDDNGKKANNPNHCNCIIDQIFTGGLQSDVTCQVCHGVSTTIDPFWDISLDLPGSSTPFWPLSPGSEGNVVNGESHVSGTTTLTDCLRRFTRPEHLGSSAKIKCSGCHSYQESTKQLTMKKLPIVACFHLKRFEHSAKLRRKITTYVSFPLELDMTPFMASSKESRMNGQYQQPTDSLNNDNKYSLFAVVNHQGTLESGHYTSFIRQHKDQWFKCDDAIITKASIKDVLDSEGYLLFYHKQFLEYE
In short: as §1

[3] = biological target: USP24 (UniProt Q9UPU5)
Sequence of USP24 (Q9UPU5 whole entry): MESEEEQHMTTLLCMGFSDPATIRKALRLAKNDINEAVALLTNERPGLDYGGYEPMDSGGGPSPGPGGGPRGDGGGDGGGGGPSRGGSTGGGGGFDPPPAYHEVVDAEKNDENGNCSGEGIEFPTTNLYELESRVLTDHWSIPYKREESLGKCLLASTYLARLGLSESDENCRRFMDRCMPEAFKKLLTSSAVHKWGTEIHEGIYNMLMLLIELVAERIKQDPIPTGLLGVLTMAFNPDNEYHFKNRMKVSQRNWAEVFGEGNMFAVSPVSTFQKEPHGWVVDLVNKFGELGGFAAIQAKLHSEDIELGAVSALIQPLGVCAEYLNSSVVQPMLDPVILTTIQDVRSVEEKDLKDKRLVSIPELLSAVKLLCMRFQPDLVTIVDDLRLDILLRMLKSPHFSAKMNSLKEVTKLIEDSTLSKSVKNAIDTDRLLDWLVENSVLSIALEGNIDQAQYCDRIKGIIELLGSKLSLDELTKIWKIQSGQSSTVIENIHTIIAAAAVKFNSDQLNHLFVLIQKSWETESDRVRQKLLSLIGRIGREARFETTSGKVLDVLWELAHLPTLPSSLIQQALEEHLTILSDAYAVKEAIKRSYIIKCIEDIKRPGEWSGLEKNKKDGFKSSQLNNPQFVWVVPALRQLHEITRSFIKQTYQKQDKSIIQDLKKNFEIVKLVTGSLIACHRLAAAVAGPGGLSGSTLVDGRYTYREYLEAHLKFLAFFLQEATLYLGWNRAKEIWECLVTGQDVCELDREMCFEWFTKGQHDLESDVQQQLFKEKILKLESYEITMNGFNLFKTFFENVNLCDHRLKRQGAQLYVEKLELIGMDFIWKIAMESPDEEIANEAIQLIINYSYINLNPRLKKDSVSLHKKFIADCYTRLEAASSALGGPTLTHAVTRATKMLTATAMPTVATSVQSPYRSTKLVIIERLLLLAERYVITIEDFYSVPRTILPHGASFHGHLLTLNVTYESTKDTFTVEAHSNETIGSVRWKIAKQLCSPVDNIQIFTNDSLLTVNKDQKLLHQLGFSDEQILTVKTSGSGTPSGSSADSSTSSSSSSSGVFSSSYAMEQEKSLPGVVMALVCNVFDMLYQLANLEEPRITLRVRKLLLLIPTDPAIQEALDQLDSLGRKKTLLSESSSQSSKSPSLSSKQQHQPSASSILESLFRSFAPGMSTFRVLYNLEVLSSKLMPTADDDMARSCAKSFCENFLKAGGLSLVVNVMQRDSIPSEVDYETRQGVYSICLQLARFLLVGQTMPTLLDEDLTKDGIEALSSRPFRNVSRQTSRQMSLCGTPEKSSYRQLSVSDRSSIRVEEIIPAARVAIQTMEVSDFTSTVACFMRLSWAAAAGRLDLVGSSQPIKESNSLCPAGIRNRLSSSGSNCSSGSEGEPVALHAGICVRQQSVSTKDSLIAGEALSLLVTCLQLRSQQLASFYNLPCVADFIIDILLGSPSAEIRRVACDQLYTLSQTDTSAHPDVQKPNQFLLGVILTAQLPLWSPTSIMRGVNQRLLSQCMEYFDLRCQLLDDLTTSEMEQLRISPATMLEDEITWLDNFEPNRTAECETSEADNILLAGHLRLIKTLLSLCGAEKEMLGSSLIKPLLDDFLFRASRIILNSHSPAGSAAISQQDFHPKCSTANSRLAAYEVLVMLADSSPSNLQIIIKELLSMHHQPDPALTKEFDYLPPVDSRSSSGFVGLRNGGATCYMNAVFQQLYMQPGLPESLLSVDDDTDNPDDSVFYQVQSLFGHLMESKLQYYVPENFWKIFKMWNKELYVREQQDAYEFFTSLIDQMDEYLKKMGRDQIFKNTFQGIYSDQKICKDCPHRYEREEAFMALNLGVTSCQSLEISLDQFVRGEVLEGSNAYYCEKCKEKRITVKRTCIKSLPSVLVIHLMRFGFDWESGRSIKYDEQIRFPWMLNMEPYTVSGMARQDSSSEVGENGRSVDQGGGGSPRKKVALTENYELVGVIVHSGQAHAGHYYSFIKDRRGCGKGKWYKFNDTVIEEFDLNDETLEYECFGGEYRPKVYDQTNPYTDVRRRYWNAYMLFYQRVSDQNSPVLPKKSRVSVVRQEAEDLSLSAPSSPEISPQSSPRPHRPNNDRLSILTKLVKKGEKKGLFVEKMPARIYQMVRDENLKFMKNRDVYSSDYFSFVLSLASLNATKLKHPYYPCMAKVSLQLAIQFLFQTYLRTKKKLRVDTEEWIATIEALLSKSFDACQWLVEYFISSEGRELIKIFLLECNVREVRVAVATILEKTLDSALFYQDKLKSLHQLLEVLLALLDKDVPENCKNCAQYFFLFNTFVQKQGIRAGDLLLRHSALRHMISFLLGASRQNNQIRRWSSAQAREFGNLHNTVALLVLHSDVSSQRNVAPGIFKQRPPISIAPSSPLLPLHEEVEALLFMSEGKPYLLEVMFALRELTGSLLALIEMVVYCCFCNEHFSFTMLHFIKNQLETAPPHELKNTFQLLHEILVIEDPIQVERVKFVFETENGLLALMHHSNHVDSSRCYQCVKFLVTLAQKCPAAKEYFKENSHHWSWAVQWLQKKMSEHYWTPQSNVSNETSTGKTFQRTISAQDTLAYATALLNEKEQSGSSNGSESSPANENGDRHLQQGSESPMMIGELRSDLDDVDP
In short: as §1

[4] = biological target: T3, USP25 (UniProt Q9UHP3)
T3 sequence (whole entry): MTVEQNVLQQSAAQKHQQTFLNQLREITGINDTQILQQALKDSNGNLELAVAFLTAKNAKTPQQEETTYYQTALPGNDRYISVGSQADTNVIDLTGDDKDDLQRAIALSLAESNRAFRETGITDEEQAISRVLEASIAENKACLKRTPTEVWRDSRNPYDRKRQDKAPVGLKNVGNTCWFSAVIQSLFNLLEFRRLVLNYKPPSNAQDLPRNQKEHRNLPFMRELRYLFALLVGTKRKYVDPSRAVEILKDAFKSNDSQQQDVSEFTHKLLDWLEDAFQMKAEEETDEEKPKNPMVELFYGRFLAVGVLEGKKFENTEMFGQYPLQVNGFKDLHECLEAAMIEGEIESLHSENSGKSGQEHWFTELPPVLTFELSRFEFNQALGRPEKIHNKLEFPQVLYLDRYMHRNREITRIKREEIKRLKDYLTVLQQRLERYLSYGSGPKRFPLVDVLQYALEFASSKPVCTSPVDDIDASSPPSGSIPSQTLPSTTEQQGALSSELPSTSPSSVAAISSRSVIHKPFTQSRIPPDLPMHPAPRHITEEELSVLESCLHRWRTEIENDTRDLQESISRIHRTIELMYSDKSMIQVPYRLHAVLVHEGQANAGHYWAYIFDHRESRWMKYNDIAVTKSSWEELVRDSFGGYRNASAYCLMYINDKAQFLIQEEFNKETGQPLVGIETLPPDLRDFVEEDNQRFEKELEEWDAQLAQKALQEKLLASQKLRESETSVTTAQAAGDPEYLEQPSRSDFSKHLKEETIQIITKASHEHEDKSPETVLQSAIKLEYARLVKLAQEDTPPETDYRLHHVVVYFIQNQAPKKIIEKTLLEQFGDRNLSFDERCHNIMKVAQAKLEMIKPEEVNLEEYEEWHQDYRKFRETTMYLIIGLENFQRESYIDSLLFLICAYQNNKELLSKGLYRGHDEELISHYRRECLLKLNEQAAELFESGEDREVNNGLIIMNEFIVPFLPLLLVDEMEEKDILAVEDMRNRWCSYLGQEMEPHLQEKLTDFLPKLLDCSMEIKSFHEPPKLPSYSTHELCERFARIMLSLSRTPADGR
In short: as §1

[5] = biological target: T4, USP28 (UniProt Q96RU2)
T4 sequence (whole entry): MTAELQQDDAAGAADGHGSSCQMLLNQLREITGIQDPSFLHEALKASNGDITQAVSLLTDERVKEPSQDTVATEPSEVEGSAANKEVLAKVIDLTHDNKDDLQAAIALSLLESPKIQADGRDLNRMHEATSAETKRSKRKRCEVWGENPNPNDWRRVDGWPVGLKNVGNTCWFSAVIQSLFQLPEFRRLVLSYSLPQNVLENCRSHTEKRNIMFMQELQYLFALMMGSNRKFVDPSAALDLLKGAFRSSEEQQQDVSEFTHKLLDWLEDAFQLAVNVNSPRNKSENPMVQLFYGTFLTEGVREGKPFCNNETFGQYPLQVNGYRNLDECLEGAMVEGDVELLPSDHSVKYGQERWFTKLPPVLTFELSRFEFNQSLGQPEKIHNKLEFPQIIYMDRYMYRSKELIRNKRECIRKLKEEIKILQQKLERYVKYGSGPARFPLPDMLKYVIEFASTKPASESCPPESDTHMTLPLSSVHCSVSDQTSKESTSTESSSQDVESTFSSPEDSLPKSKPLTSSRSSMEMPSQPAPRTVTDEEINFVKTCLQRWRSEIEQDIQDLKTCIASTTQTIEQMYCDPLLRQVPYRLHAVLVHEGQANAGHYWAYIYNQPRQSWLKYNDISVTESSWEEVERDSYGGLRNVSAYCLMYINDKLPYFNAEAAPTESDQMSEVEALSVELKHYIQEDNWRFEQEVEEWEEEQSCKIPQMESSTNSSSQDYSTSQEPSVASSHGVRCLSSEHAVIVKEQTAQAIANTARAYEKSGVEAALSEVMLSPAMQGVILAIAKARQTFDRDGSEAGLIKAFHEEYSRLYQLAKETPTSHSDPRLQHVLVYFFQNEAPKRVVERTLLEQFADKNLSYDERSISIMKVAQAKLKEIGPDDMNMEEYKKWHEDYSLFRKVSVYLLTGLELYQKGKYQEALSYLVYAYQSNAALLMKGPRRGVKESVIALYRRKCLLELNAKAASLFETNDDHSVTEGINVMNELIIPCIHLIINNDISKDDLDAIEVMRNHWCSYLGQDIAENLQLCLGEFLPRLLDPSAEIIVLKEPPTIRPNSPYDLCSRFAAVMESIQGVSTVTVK
In short: as §1

O=C(CCl)Nc1cc2c(cc1Cl)OCCO2
log2 ratio of Biotin-Ahx-Ub-VS probe labelling [1]: 0.00638 | log2 ratio of Biotin-Ahx-Ub-VS probe labelling [2]: -0.112 | log2 ratio of Biotin-Ahx-Ub-VS probe labelling [3]: -0.0527 | log2 ratio of Biotin-Ahx-Ub-VS probe labelling [4]: -1.52 (active) | log2 ratio of Biotin-Ahx-Ub-VS probe labelling [5]: -1.81 (active)
